# According to PubChem BioAssay (NCATS):
# Records with an inconclusive call do not appear. Active and inactive are the calls of the source. The call rests on the fitted dose curve; in most records, active means well fitted cell-killing curve with a large enough effect; inconclusive means small, poorly fitted or top-dose-only effect; inactive means flat fitted curve, though single readings scatter.
# Experiment: qHTS assay to identify small molecule inhibitors of chordoma cells - UCH-2 (AID 1259356)
# Conditions: UCH-2 chordoma viability, CellTiter-Glo ATP luminescence, 48 h; series mostly up to 46.1 µM; activity change, negative = inhibition: at the top concentration
# On the % scale 0 is the no-effect control and ±100 the full control effect.
row,Structure (SMILES),"activity change, negative = inhibition"
1,NC(=O)C1c2ccccc2CCc2ccccc21,3.12% (inactive)
2,C=C1CC[C@H](O)C/C1=C\C=C1/CCC[C@]2(C)[C@@H]([C@H](C)CCCC(C)C)CC[C@@H]12,-2.59% (inactive)
3,COC1=C(OC)C(=O)C(C/C=C(\C)CC/C=C(\C)CC/C=C(\C)CC/C=C(\C)CC/C=C(\C)CC/C=C(\C)CC/C=C(\C)CC/C=C(\C)CC/C=C(\C)CCC=C(C)C)=C(C)C1=O,-0.47% (inactive)
4,c1ccc(-n2cnnn2)cc1,-1.26% (inactive)
5,CC1CCCCN1CCCOC(=O)c1ccccc1 (stereo not drawn),-13% (inactive)
6,N=C(N)c1ccc(/C=C/c2ccc(C(=N)N)cc2O)cc1,2.14% (inactive)
7,CN(Cc1ccccc1)Cc1ccccc1,-0.747% (inactive)
8,CC(=O)NCCCS(=O)(=O)O,6.66% (inactive)
9,CCCc1ccc(C(=O)O)cc1,9.32% (inactive)
10,O=C1NC(=O)[C@H]2[C@@H]1[C@@H]1C=C[C@H]2C1,1.34% (inactive)
11,CCN(CC)CCOC(=O)c1cccnc1,-15.7% (inactive)
12,O=C(O)Cc1cc(I)c(Oc2ccc(O)c(I)c2)c(I)c1,2.45% [at 20.6 µM] (inactive)
13,O=C(O)/C=C/C(=O)Nc1ccc(S(=O)(=O)Nc2nccs2)cc1,5.83% (inactive)
14,CN1CCc2c(c3ccccc3n2Cc2ccccc2)C1,13.4% [at 20.6 µM] (inactive)
15,Cc1cc(O)c2c(c1)O[C@@]1(C)CC[C@H]3C(C)(C)CCCC34CO[C@@H]2[C@H]41 (stereo partly drawn),9.18% (inactive)
16,CC1(O)CCC(C(C)(C)O)CC1 (stereo not drawn),-9.41% (inactive)
17,CN[C@@H]1[C@@H](O)[C@@H](O[C@@H]2[C@@H](O)[C@H](OC3OC(CN)=CCC3N)[C@@H](N)C[C@H]2N)OC[C@]1(C)O (stereo partly drawn),-6.52% [at 20.6 µM] (inactive)
18,CC1(C)S[C@@H]2[C@H](N3C(=O)C(c4ccccc4)NC3(C)C)C(=O)N2[C@H]1C(=O)O (stereo partly drawn),1.18% (inactive)
